High-throughput results as filed in PubChem.
This is a sample that favours compounds with a hit; in the whole collection about 9.9% have one here.
MCF10A rereplic: DNA re-replication induction in MCF 10a cells | 2.9% of 350,000 active | AID 624296 | MCF 10A DNA re-replication, Hoechst nuclear intensity, 48 h | Potency, µM (doses to about 46.1 µM), for inactives: at the top dose activity, positive = re-replication, actives largely listed as activators; note: potency is the fitted concentration of half-maximal effect; % of control where 0% means no effect; nearly all actives have a fitted effect of over 50% in size
SW480 rereplic: inducers of DNA re-replication in SW480 colon cancer cells | Potency, µM (titrated, usually from 46.1 µM), for the others: at the highest dose re-replication activation, actives largely listed as activators | AID 624297 | 1.8% of 340,000 active | SW480 DNA re-replication, Hoechst DNA content imaging, 48 h; note: potency is the fitted concentration of half-maximal effect; % of control where 0% means no effect; nearly all actives have a fitted effect of over 55% in size
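Per well, 250 cells were exposed to pinned compound for 48 hr. Nuclear DNA was visualised with Hoechst (40 min, 37 C) and total object intensity recorded by fluorescence scanning.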
KB-V1 MDR tox: kills drug-selected multidrug resistant KB-V1 cells. 3.4% of 400,000 active. KB-V1 MDR cells viability, CellTiter-Glo, 72 h. Potency, µM (top dose mostly 46.1 µM), usual class: cytotoxic. AID 1347076; note: potency is the fitted concentration of half-maximal effect; % is set by controls: 0 for no effect and ±100 for the full control effect; nearly all actives have a fitted effect of over 60% in size
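KB-V1 cells (P-gp-expressing MDR subline of KB-3-1) in phenol-red-free DMEM with 10% FBS were exposed to library compounds over a concentration series for 72 h at 37 degrees C. Viability read by CellTiter-Glo luminescence; concentration-effect curves fitted after normalization.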
KB-3-1 tox: kills parental KB-3-1 adenocarcinoma cells | KB-3-1 viability, CellTiter-Glo ATP luminescence, 72 h | Potency, µM (doses to about 46.1 µM), actives largely listed as cytotoxic | 1.4% of 400,000 active; note: potency is the fitted concentration of half-maximal effect; % is set by controls: 0 for no effect and ±100 for the full control effect; nearly all actives have a fitted effect of over 60% in size
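Parental KB-3-1 adenocarcinoma cells in phenol-red-free DMEM with 10% FBS were pin-treated with compounds at several concentrations, incubated 72 h at 37 °C, and viability read by CellTiter-Glo luminescence; concentration-effect curves were fitted after normalization.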
IL-1B inflam inh: inflammasome signaling inhibition, IL-1 beta readout; activity change, % at 57.5 µM; 4.7% of 360,000 active; THP-1 LPS/ATP IL-1B secretion, AlphaLISA, 16 h; active compounds read low; in the data active = activity change below about -50%; inconclusive = mostly about -30% to -49%; note: % is set by controls: 0 for no effect and ±100 for the full control effect
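Secreted IL-1B measured by AlphaLISA bead assay after 16 h compound exposure of THP-1 cells; compounds (final up to 57.5 uM) added 1 h before LPS (250 ng/mL) and ATP (1.25 mM) stimulation; lower signal means less secretion.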
* = called active by the depositor; i = inactive; u = inconclusive; x = not tested or not shown; [ ] = remark or other dose. Unless noted, calls come from the whole dose curve; as a rule, active = well fitted curve in the direction sought with a large enough effect; inconclusive = small, poorly fitted or top-dose-only effect, or another doubt; inactive = no such curve, though single readings can be large; an effect the other way counts as inactive or inconclusive.

SMILES	MCF10A rereplic	SW480 rereplic	KB-V1 MDR tox	KB-3-1 tox	IL-1B inflam inh
O=C(Nc1nccs1)c1ccc(S(=O)(=O)NCc2cccs2)cc1	u	28%	18µM*	i	-76*
O=C(C1CCC(CNc2nc(=S)[nH]c3ccccc23)CC1)N1CCN(c2ccccn2)CC1 (stereo not drawn)	6%	2%	2.6µM*	i	u
C=CCN1C(=O)CSc2ccc(C(=O)NCc3ccco3)cc21	10%	-3%	i	i	9
O=Cc1cn(-c2ccccc2)nc1-c1ccccc1	14%	10%	i	i	-5
CCN1CCCC1CN(Cc1cc2cc(C)cc(C)c2[nH]c1=O)C(=O)Nc1ccccc1OC (stereo not drawn)	-2%	5%	i	i	u
COc1ccc2ccccc2c1CNCCCN1CCOCC1	-3%	0%	i	i	4
Cc1ccc(NC(=O)CN2C(=O)NC3(CCCCCCC3)C2=O)cc1C	-1%	-5%	23µM*	i	4
CC(C)CNC(=O)CSc1nc2nn(-c3ccccc3)c(=O)c-2c2n1CCCCC2	-6%	5%	u	i	-53*
O=C(N/N=C/c1c(O)n(-c2ccccc2Cl)c(=O)c2ccccc12)c1cccnc1	u	16µM*	u	i	14
CSc1ccccc1C(=O)NC1CCCc2ccccc21 (stereo not drawn)	1%	u	i	i	-23
CS(=O)(=O)Nc1ccccc1-c1ccc2nccn2c1	x	x	i	i	24
Cc1ccc(CNC(=O)CN(c2ccc(Cl)cc2Cl)S(=O)(=O)c2ccccc2)cc1	x	x	i	i	x
CCOC(=O)CSc1cc(-c2ccccc2)nc2ncnn12	2.3µM*	-31%	i	i	x
Clc1ccc(Nc2ccc(NCc3ccccc3)nn2)cc1	u	16µM*	16µM*	i	-16
CN(C)c1ccc(/C=C/c2ccnc3ccccc23)cc1O	x	x	i	i	x
Cc1cc(C)c2nc(SCC(=O)N3CC(=O)Nc4ccccc43)c(C#N)cc2c1	0.82µM*	1.3µM*	0.73µM*	0.65µM*	44
O=c1[nH]ncn1-c1ccccc1	1%	-18%	i	i	38
CCOc1ccc2nc(N/C(N)=N/C(=S)Nc3cccc(C)c3)nc(C)c2c1	-2%	-7%	23µM*	i	u
CCCCCCCCN1C(=O)[C@H](CC(=O)N2CCC(c3ccccc3)CC2)C[C@@]2(C(=O)OC)CCCCC=C12	x	x	u	i	-18
CC(C)Cn1c(SCc2cccc(F)c2)nc2ccsc2c1=O	x	x	u	i	x
CCOC(=O)CC(=O)CSc1nc2c(sc(=S)n2-c2ccccc2)c(=O)[nH]1	16µM*	4%	i	i	20
C[C@@H]1CN([C@H](C)CO)C(=O)c2cc(Br)cnc2O[C@H]1CN(C)Cc1ccccc1	x	x	i	i	-17
CCN1CCC(NCCc2ccc(F)cc2)CC1	18µM*	-3%	i	i	-54*
CC(=O)Nc1ccc(NC(=O)c2ccccc2N(Cc2ccccc2)S(C)(=O)=O)cc1	u	u	i	i	7
CCOc1ccc(-c2cc3cc(OC)c(OC)cc3c(C)n2)cc1	-14%	2%	i	i	23
SMILES	MCF10A rereplic	SW480 rereplic	KB-V1 MDR tox	KB-3-1 tox	IL-1B inflam inh
CCN(CC)c1ccc(N2C(=NC(=O)C3CC3)SC3CS(=O)(=O)CC32)cc1 (stereo not drawn)	2%	0%	i	i	12
CC[C@H]1C(O)C[C@H]2CCN3C(=O)CCC[C@H]1[C@H]23 (stereo partly drawn)	14%	-12%	i	i	40
S=C(NN=C(c1ccccc1)c1ccccn1)N(Cc1ccccn1)Cc1ccccn1	u	u	i	u	-58*
CCOC(=O)c1ccc(NC(=O)NNS(=O)(=O)c2cc(OC)ccc2OC)cc1	-6%	-2%	i	i	i
O=C(Cc1cccc2ccccc12)NNC(=O)Nc1cccc(Cl)c1	u	0%	i	i	-30
CCOCCCNC(=O)C(c1ccc(OC)cc1)N(Cc1cccs1)C(=O)c1ccccc1O (stereo not drawn)	-5%	-1%	u	i	-5
CCS(=O)(=O)c1ccc(O)c(NC(=O)Nc2ccc(C(C)(C)C)cc2)c1	8%	-17%	i	i	-88*
